# The campaign covered roughly 53,000 sequences. About 3,700 (7%) were called active. This is one part of a sample in which actives are shown more often than they occur. Values without a mark were called inactive.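 The calls were made as follows: active = gene knockdowns whose robust z-score for IL-1 alpha signal is at least 2 or at most -2, so actives lie on both sides; inactive = the rest.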
# Test: Components of the Cytosolic LPS Sensing Pathway: Gene Identification via Genome-wide siRNA Screen;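 also: robust z of the log signal after scaling to non-targeting control siRNA wells of the plate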
# Conditions: RAW264.7 macrophages, IL-1a HTRF, actives lie on both sides, screened at 100 nM (by protocol), cells primed 5 h with Pam3CSK4 first
# How it was run: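 RAW264.7 mouse macrophages reverse-transfected with single siRNAs (100 nM final) for 48h, primed with Pam3CSK4 for 5 hours, then transfected with LipidA for 24 hour. Supernatant IL-1a read by HTRF; values normalized to negative-control median, log-transformed robust z-scores.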
row,Sequence,z-score
1,GGUUAUCGCAUUUGGUGGUTT against Olfr1511,0.104
2,GGCUGUGCUCAGGAUCAAATT against Olfr683,2.37 (active)
3,GGAAAGAGGAAGAUAAAGUTT against 2310002L09Rik,-1.17
4,GCACCUAGAUUGAUCAUAGTT against Olfr1183,-0.894
5,GUCCUCUUCUGGUUCUCAGTT against Vmn1r52,0.246
6,CGACGAAUGUCCUGAACAUTT against Tmem106a,-0.193
7,GCACAUUCAUAGGAGUACCTT against Vmn1r237,0.371
8,GGAAUAUUGUGGCCUUAUATT against Bnip3,0.489
9,GGUAGUCAAGUCGAAAGUATT against Ccdc18,-2.19 (active)
10,GGAACUUGGAAUUUAGUUGTT against Pla2g4b,1.43
11,GGACAGUUCUAAAAUUCCCTT against Olfr780,-1.73
12,GGAUACAAAUGAAAGCUUATT against Zfp354b,-0.307
13,GGAAAUGAGUGAAGAUGAATT against Cdk11b,-0.186
14,GCCUACGAGGACAGUACAATT against Mst1r,1.16
15,GGUCGUCGUGAGAUCUUAUTT against Prlhr,-0.342
16,GCCUGAAUCCGCCACAUUGTT against Cx3cl1,1.6
17,GGUCUUCCUUGAACAUCAGTT against Fev,-2.05 (active)
18,GGUAUUCUUGGAAGGAGGGTT against Prss22,0.153
19,GGACCUCAUCUACAGAAUGTT against Tssk1,0.878
20,GGAUAGUCUCCUCAAAGAATT against Trmt10b,0.7
21,GGAACUAACGGAAUUACUGTT against Arl3,0.951
22,GGAACAAUUUGAUCCAGCATT against Mbnl2,-1.67
23,CGAACUUGUACAGAAGAAUTT against Slfn3,-0.311
24,GGGUAACUGGUUUGUAUGATT against Gm4814,1.34
25,CGUGAACAGCUUUAAGGUGTT against Usp27x,1.34
26,GUGUUUUACCAUUGGACAUTT against Klra20,1.58
27,GGCAGUACAACUGGUCUACTT against 0610040J01Rik,2.21 (active)
28,CCGAUCUGAUAUAGUAGAATT against Stk31,2.18 (active)
29,GGACUGGAAAAUAUCAAACTT against Spata5,2.04 (active)
30,GGAACAAGAACAAGUUGAGTT against Spa17,0.389

# Source: PubChem BioAssay AID1508600 (Functional Genomics Laboratory (NCATS/FGL), 2020)
